Laboratory results published in the antibiotic and cytotoxicity screens of Wong et al. (2023).
Screen size: about 39,000 compounds; about 3,300 (8.5%) were called active. The entries come from a sample that favours actives as a whole.

These compounds were tested on HepG2 (assay: cytotoxicity call (relative viability < 0.9)). Conditions: 10 µM.

SMILES | cytotoxicity call
C[C@@H]1CN([C@H](C)CO)C(=O)c2cc(NC(=O)Nc3ccc(F)cc3)ccc2O[C@@H](C)CCCCO[C@@H]1CN(C)Cc1ccccc1 | inactive
COc1ccc(NC(=O)[C@H]2[C@@H](c3ccc(C)cc3)CC(=O)N2C(=O)OCc2ccccc2)c2ncccc12 | active
CO[C@H]1CN(C)C(=O)c2cc(NS(=O)(=O)c3cn(C)cn3)ccc2OC[C@@H](C)N(CCC(F)(F)F)C[C@@H]1C | inactive
C[C@H](CO)N1C[C@H](C)[C@@H](CN(C)Cc2ccc(Cl)c(Cl)c2)Oc2ccc(NC(=O)Nc3ccc(C(F)(F)F)cc3)cc2CC1=O | active
C[C@@H]1CN([C@H](C)CO)C(=O)c2cc(NC(=O)c3ccccc3)ccc2O[C@@H](C)CCCCO[C@H]1CN(C)S(=O)(=O)c1cccs1 | active
C[C@@H]1CCCCO[C@@H](CN(C)Cc2ccc(C(F)(F)F)cc2)[C@@H](C)CN([C@@H](C)CO)C(=O)c2cc(NC(=O)CCCN(C)C)ccc2O1 | inactive
O=C(O)c1cc(O)c2c(c1)C(C1c3cc(C(=O)O)cc(O)c3C(=O)c3c(OC4OC(CO)C(O)C(O)C4O)cccc31)c1cccc(OC3OC(CO)C(O)C(O)C3O)c1C2=O (configuration not stated) | active
CNC[C@H]1OCCCC[C@H](C)Oc2ccc(NC(=O)c3ccncc3)cc2C(=O)N([C@H](C)CO)C[C@@H]1C | inactive
O=C(O)c1cc2ccc(O)c(=O)c-2c(O)c(O)c1 | inactive
C[C@H]1CN([C@@H](C)CO)C(=O)c2cccc(NC(=O)c3ccncc3)c2O[C@@H]1CN(C)Cc1ccc(Oc2ccccc2)cc1 | inactive
C=C(C)C(=O)N1CCC=CC1=O | inactive
CC(C)(C)[S@@](=O)N1Cc2cc(C(=O)N3CCCCC3)nc(-c3cccc(-c4ccccc4F)c3)c2[C@H]1CCO | inactive
C[C@@H]1CN([C@@H](C)CO)C(=O)Cc2cc(NC(=O)c3ccncc3)ccc2O[C@@H]1CN(C)Cc1ccc(Oc2ccccc2)cc1 | active
O=C(O)CCC(=O)NCc1cccnc1 | inactive
COc1cc2c(cc1OC)CN(C[C@H]1C[C@H](c3ccccc3)O[C@H](c3ccc(NC(=O)CCCCCCC(=O)NO)cc3)O1)CC2 | active
C[C@H]1CN([C@@H](C)CO)C(=O)c2cccc(NC(=O)Nc3cccc4ccccc34)c2O[C@H]1CN(C)Cc1ccc(Oc2ccccc2)cc1 | active
CC1(C)SC2C(NC(=O)C(N)c3ccc(O)cc3)C(=O)N2C1C(=O)O (configuration not stated) | inactive
N[C@H]1[C@H](CCCCC(=O)O)SC[C@@H]1N | inactive
C[C@@H]1CN([C@H](C)CO)C(=O)Cc2cc(NC(=O)Nc3cccc4ccccc34)ccc2O[C@@H]1CN(C)Cc1ccc(-c2ccccc2)cc1 | inactive
C[C@@H]1CN([C@@H](C)CO)C(=O)c2cc(NC(=O)c3ccncc3)ccc2O[C@@H](C)CCCCO[C@@H]1CN(C)S(C)(=O)=O | inactive
C[C@@H]1CN([C@H](C)CO)C(=O)Cc2cc(NC(=O)Nc3ccc(F)cc3)ccc2O[C@H]1CN(C)Cc1ccc(Cl)c(Cl)c1 | inactive

SMILES | cytotoxicity call
C[C@@H]1CN([C@H](C)CO)C(=O)c2cccc(NC(=O)Nc3ccccc3)c2O[C@@H]1CN(C)Cc1ccc(C(=O)Nc2ccccc2N)cc1 | inactive
C[C@@H]1CCCCO[C@@H](CN(C)CC2CC2)[C@@H](C)CN([C@H](C)CO)C(=O)c2cc(NC(=O)Nc3ccc(F)cc3)ccc2O1 | inactive
Cc1cc(C(=O)N2CCNC(=O)C2(C)C)no1 | inactive
Cc1noc(C)c1NC(=O)N(C)C[C@@H]1Oc2c(NC(=O)C3CCOCC3)cccc2C(=O)N([C@H](C)CO)C[C@H]1C | inactive
C[C@@H]1CN([C@@H](C)CO)C(=O)Cc2cc(NS(=O)(=O)c3ccccc3)ccc2O[C@@H]1CN(C)S(=O)(=O)c1ccc(F)cc1 | inactive
COc1ccc(CN(C)C[C@H]2Oc3ccc(NC(=O)Nc4cccc5ccccc45)cc3C(=O)N([C@H](C)CO)C[C@H]2C)cc1 | inactive
C[C@@H]1CN([C@H](C)CO)C(=O)c2cccc(NC(=O)Nc3ccc(F)cc3)c2O[C@@H]1CN(C)CC1CCCCC1 | inactive
CC(C)CC#Cc1ccc2c(c1)O[C@@H](CN(C)C(=O)Cc1ccccn1)[C@@H](C)CN([C@@H](C)CO)S2(=O)=O | inactive
CC(=O)Nc1cc2c(cc1N)OCCO2 | inactive
CO[C@H]1O[C@H](COC(=O)NCCCCCC(=O)NO)[C@H](OC(=O)Nc2ccccc2)[C@H](OC(=O)Nc2ccccc2)[C@H]1OC(=O)Nc1ccccc1 | inactive
COc1ccc(S(=O)(=O)Nc2cccc3c2O[C@@H](CN(C)Cc2ccc(Oc4ccccc4)cc2)[C@@H](C)CN([C@@H](C)CO)C3=O)cc1 | inactive
C[C@H](CO)N1C[C@H](C)[C@H](CN(C)Cc2ccncc2)Oc2c(NS(=O)(=O)c3cccs3)cccc2C1=O | inactive
C[C@@H]1CN([C@@H](C)CO)C(=O)c2cc(NC(=O)Nc3ccc(F)cc3)ccc2O[C@@H]1CN(C)Cc1ccc(Oc2ccccc2)cc1 | active
Cc1noc(C)c1NC(=O)Nc1ccc2c(c1)CC(=O)N([C@H](C)CO)C[C@@H](C)[C@H](CN(C)Cc1ccc(C(=O)Nc3ccccc3N)cc1)O2 | inactive
C[C@H](CO)N1C[C@H](C)[C@H](CN(C)C(=O)Cc2ccccn2)Oc2cc(-c3ccc(C(=O)N(C)C)cc3)ccc2S1(=O)=O | inactive
CC=Cc1ccc2n(c1=O)C[C@@H]1[C@@H](CO)[C@H](C(=O)NCCc3cn(C)cn3)[C@H]2N1C(=O)C1CC1 | inactive
Cc1noc(C)c1NC(=O)N(C)C[C@@H]1Oc2ccc(NC(=O)Nc3ccc(C(F)(F)F)cc3)cc2CC(=O)N([C@@H](C)CO)C[C@@H]1C | inactive
CC[C@H]1OC(=O)[C@H](C)[C@@H](O[C@H]2C[C@@](C)(OC)[C@@H](O)[C@H](C)O2)[C@H](C)[C@@H](O[C@@H]2O[C@H](C)C[C@H](N(C)C)[C@H]2O)[C@](C)(O)C[C@@H](C)[C@@H]2N[C@@H](COCCOC)O[C@H]([C@H]2C)[C@]1(C)O | inactive
C[C@H](CO)N1C[C@H](C)[C@@H](CN(C)S(=O)(=O)c2ccccc2)Oc2cc(C#Cc3ccncc3)ccc2S1(=O)=O | active
NC[C@H](c1ccco1)N1CCCCCC1 | inactive
C[C@H]1CN([C@@H](C)CO)C(=O)c2cc(NC(=O)Cc3ccccc3)ccc2O[C@@H]1CN(C)Cc1ccc(-c2ccccc2)cc1 | active

SMILES | cytotoxicity call
COc1ccc(S(=O)(=O)Nc2cccc3c2O[C@H](CN(C)Cc2ccc(Oc4ccccc4)cc2)[C@H](C)CN([C@H](C)CO)C3=O)cc1 | inactive
C=CCN1C(=O)[C@]2(O[C@H](CCn3cc(CCO)nn3)[C@@H]([Si](C)(C)c3ccc(OC)cc3)[C@@H]2C)c2cc(N3CCC3=O)ccc21 | inactive
CCCn1c(=O)[nH]c2nc(-c3ccc(S(=O)(=O)N4CCN(c5ccc(Cl)cc5)CC4)cc3)[nH]c2c1=O | inactive
C[C@H](CO)N1C[C@H](C)[C@@H](CN(C)CC2CCCCC2)Oc2ccc(NC(=O)Nc3ccc(C(F)(F)F)cc3)cc2C1=O | inactive
CC[C@@](C)(Nc1n[nH]c(=O)[nH]c1=O)C(=O)O | inactive
C[C@@H]1CN([C@H](C)CO)C(=O)c2cc(NS(C)(=O)=O)ccc2O[C@@H]1CN(C)C(=O)Nc1ccc(F)cc1 | inactive
C[C@H](N)CCC(=O)NCS(=O)(=O)O | inactive
COC(=O)c1c[nH]c(=S)n1C | inactive
C#CCN([C@H](/C=C/C1CC1)[C@@H](O)CCn1cc(-c2ccc(C(=O)NO)s2)nn1)[C@@H](Cc1ccccc1)C(=O)OC | inactive
O=C(C[C@@H]1CC[C@H]2[C@@H](COC[C@@H](O)CN2C(=O)c2ccc(F)cc2)O1)NCCCN1CCOCC1 | inactive
COC(=O)[C@@H]1C[C@H](C#N)N[C@@H]1c1ccccn1 | inactive
Cc1ccc(-c2ccc3c(c2)O[C@H](CN(C)C(=O)CN(C)C)[C@@H](C)CN([C@H](C)CO)S3(=O)=O)cc1 | inactive
CCNc1nc(NCC)nc(C(=O)OCCO)n1 | active
Cc1ccc(S(=O)(=O)N(C)C[C@@H]2Oc3c(NC(=O)Nc4ccc(C(F)(F)F)cc4)cccc3C(=O)N([C@H](C)CO)C[C@H]2C)cc1 | inactive
C[C@@H]1CCCCO[C@H](CN(C)C)[C@@H](C)CN([C@H](C)CO)C(=O)c2cc(NC(=O)Nc3ccc(C(F)(F)F)cc3)ccc2O1 | inactive
C[C@@H]1CN([C@@H](C)CO)C(=O)c2cc(NC(=O)c3ccncc3)ccc2O[C@@H]1CN(C)S(=O)(=O)c1ccc(F)cc1 | inactive
CC(C)NC(=O)N(C)C[C@@H]1OCCCC[C@H](C)Oc2ccc(NS(C)(=O)=O)cc2C(=O)N([C@@H](C)CO)C[C@@H]1C | inactive
COc1cc2c(=O)c(-c3ccc4c(c3)OCO4)coc2c2c1OC(C)(C)C=C2 | active
C[C@H](CO)N1C[C@H](C)[C@H](CN(C)S(=O)(=O)c2ccc(Cl)cc2)OCCCC[C@H](C)Oc2ccc(NS(=O)(=O)c3ccccc3)cc2C1=O | active
C[C@@H]1CN([C@H](C)CO)C(=O)Cc2cc(NC(=O)Nc3ccc(C(F)(F)F)cc3)ccc2O[C@@H]1CN(C)Cc1ccc(Cl)c(Cl)c1 | active
